Measurements taken from PubChem BioAssay AID624296 (National Center for Advancing Translational Sciences (NCATS), 2012).
The campaign covered roughly 350,000 compounds. About 9,900 (2.8%) were called active. Another 15% or so got no clear call; they are omitted. This excerpt belongs to a sample that is enriched for actives. Unmarked numbers belong to inactive results. Calls come from the whole dose curve; as a rule, active = well fitted activation curve with a large enough effect; inconclusive = small, poorly fitted or top-dose-only effect; inactive = no such curve, though single readings can be large or run the other way.

Assay: A quantitative high throughput screen for small molecules that induce DNA re-replication in MCF 10a normal breast cells. For activity, positive = re-replication: % of control where 0% means no effect. Note: nearly all actives have a fitted effect of over 50% in size.
Conditions: MCF 10A DNA re-replication, Hoechst nuclear intensity, 48 h; series mostly up to 46.1 µM; activity, positive = re-replication: at the top concentration
Potency is the fitted concentration of half-maximal effect.

Structure (SMILES)	activity, positive = re-replication [%]	Potency
Cc1ccc(S(=O)(=O)Nc2nc(C)cc(N/N=C/c3ccc(O)cc3)n2)cc1	-0.365	–
CCOC(=O)C1=C(CN2CCc3ccccc32)NC(=O)NC1c1cccc([N+](=O)[O-])c1 (stereo not given)	-3.56	–
Cc1csc(NC(=S)Nc2cccc(Cl)c2)n1	–	20.6 µM (active)
COc1ccccc1NC(=O)COC(=O)CNC(=O)C1CCCCC1	2.67	–
CCC(=O)N(Cc1cc2cc(OC)ccc2[nH]c1=O)c1ccccc1C	11.2	–
O=C(Nc1ccccc1)Oc1cccc2cccnc12	–	4.11 µM (active)
COc1cc(CC(=O)Nc2nc(-c3ccc(F)c(F)c3)cs2)cc(OC)c1OC	0.443	–
CC(C)COc1ccc(C(=O)NNC(=O)CCC(=O)c2cccs2)cc1	-7.87	–
Cn1c(CO)cnc1SCc1ccccc1	4.65	–
Cc1oc2c(c1C(=O)N1CCOCC1)C(=O)c1ccccc1C2=O	–	16.4 µM (active)
S=c1[nH]nc(CSCc2ccc(Cl)cc2Cl)n1-c1ccccc1	–	20.6 µM (active)
O=C(/C=C/c1ccccc1[N+](=O)[O-])NCC1CCCO1 (stereo not given)	-7.26	–
COc1ccc(C2CC(=O)Nc3cc(C)c(C)cc32)c(OC)c1OC (stereo not given)	0.878	–
Cc1ccc(SCc2c(C(=O)N/N=C/C3CC=CCC3)nnn2-c2nonc2N)cc1 (stereo not given)	-2.37	–
CCC1=Nc2cc(C(=O)NCCN3CCCC3)ccc2Sc2ccc(C)cc21	17	–
COc1cc(OC)c(N2CC(C(=O)Nc3cc(Cl)ccc3N3CCOCC3)CC2=O)cc1Cl (stereo not given)	–	18.4 µM (active)
CN(CC(=O)NCCc1ccc(F)cc1)CC(=O)Nc1ccc(F)c(F)c1F	2.2	–
COc1cccc(N(CC(=O)Nc2cccc(F)c2)S(C)(=O)=O)c1	0.363	–
CCOC(=O)/C(=C\c1ccc([N+](=O)[O-])cc1)C(=O)c1cc(C(C)=O)c(Nc2ccccc2)s1	–	1.46 µM (active)
COc1ccc(CCc2nc(-c3cccs3)no2)cc1	20.4	–
COc1ccccc1CNC(=O)c1ccc(Cl)c(S(=O)(=O)N2CCCC2)c1	14.6	–
O=C(CNC(=O)c1cc(S(=O)(=O)N2CCOCC2)ccc1N1CCCC1)Nc1ccc(F)c(F)c1	16	–
CCS(=O)(=O)Nc1cccc(-c2cc(-c3ccccc3)c3cc(C)ccc3n2)c1	–	14.6 µM (active)
Cc1cccc(NC(=O)CSc2nnc(-c3ccco3)o2)c1	13.8	–
COc1cccc(C2=CC(=O)C[C@H](c3ccc(OC)c(OC)c3)C2)c1	-1.75	–

Structure (SMILES)	activity, positive = re-replication [%]	Potency
CC(OC(=O)c1cc2ccccc2[nH]1)C(=O)N(C)c1ccccc1 (stereo not given)	9.46	–
CN(Cc1ccc(F)cc1)C(=O)CN1C(=O)c2ccccc2S1(=O)=O	-0.62	–
COc1ccc(C2=NN(C(=O)CCC(=O)O)C(c3cccs3)C2)cc1OC (stereo not given)	-6.26	–
CCN(CC)c1ccc(NC(=O)c2ccc(Cl)nc2)cc1	–	5.8 µM (active)
O=C(COC(=O)c1ccc(F)cc1)NCC1COc2ccccc2O1 (stereo not given)	-12.8	–
O=C(N[C@@H](Cc1ccccc1)C(=O)OCc1ccccc1)c1nc[nH]c1C(=O)NC1CCNCC1	0.257	–
CCN(c1ccccc1)S(=O)(=O)c1ccc(C(=O)Nc2ccccc2OC)cc1	-9.03	–
CCn1nc(C(=O)Nc2ccc(N3CCOCC3)cc2)c2ccccc2c1=O	3.71	–
COCC(=O)N(C)[C@H]1C[C@H]2c3cc(Oc4ccccc4C)ccc3CCN2C(=O)[C@H]1[C@H](C)O	-6.77	–
COc1ccc(NC(C)=O)cc1NC(=O)CN1CCN(c2ccccn2)CC1	-3.72	–
CNC(=S)NNC(=O)c1oc2nc(-c3ccccc3)cc(-c3ccco3)c2c1N	21.2	–
CCCCN(C(=O)c1nn(C)c(=O)c2ccccc12)c1c(N)n(CCC)c(=O)[nH]c1=O	-7.2	–
COc1ccc(N2CCN(C(CNS(=O)(=O)c3ccc(C)cc3)c3ccccc3)CC2)cc1 (stereo not given)	2.78	–
O=C(CNC(=O)c1ccccc1Br)NNC(=O)c1cccs1	-1.43	–
Cc1ccc(Nc2c(O)nc[nH]c2=O)cc1C	-3.59	–
Cc1ccc(Br)c(NS(=O)(=O)c2cccc(C(=O)N3CCNC(=O)C3)c2)c1	-1.92	–
COC(=O)c1ccccc1NC(=O)CSc1nc2c(c(=O)[nH]1)CCC2	-2.45	–
Cc1cc(CO)nn1-c1ccc([N+](=O)[O-])cc1	-1.81	–
CC[C@]12c3[nH]c4ccc(Cl)cc4c3CCN1C(=O)[C@@H](CC(=O)NCCCOC)C[C@@H]2C(=O)N1CCN(C(=O)C2CC2)CC1	-0.182	–
CC(C)(C)c1ccc(/C=C/C(=O)Nc2ncccn2)cc1	5.09	–
COc1cc2c(cc1CNC[C@H]1O[C@@H](n3cnc(C(N)=O)n3)[C@H](O)[C@@H]1O)OCO2	-5.16	–
O=S(=O)(c1ccc(SCc2ccccc2)nc1)N1CCCCCC1	2.52	–
CN(c1ccccc1)S(=O)(=O)c1cc(C(=O)OCC(=O)N2CCN(C(=O)c3ccco3)CC2)ccc1Cl	1.62	–
COc1ccc([C@H]2CC(=O)C=C(c3ccc(OC(F)(F)F)cc3)C2)cc1OC	6.41	–
O=C(NCc1ccccc1)C1=C[C@@H](C2CCCCC2)C[C@@H](OCc2ccc(CO)cc2)O1	–	18.4 µM (active)
